{
  "source": "the supplement of paper PMC12297408",
  "note": "Where a name gives a salt, the structure may show the parent alone.",
  "data": [
    {"tested_on": "Plasmodium falciparum NF54/iGP1_RE9H ulg8 stage V gametocytes", "assay": "gametocyte viability (luciferase signal relative to DMSO control) (% of DMSO control); higher = less gametocytocidal activity, active = 50 or less", "details": "concentration: 1 µM; exposure time: 72 h", "protocol": "(§1)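 Synchronous P. falciparum NF54/iGP1_RE9H ulg8 mature stage V gametocytes (day 12) were exposed to Cayman Epigenetics Screening Library compounds at 10 µM or 1 µM for 72 h at 37 °C. Viability was read as RE9H luciferase bioluminescence, normalised to DMSO plate controls (100%); 50 µM methylene blue was the positive control.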", "values": [
      {"smiles": "O=C(CCCCCCSc1ccc2ccccc2c1)NO", "gametocyte viability": "84.8 (inactive)"},
      {"smiles": "COc1ccc(CCc2nc3cc(-c4c(C)noc4C)ccc3n2C[C@H](C)N2CCOCC2)cc1Cl", "gametocyte viability": "78.4 (inactive)"},
      {"smiles": "Cc1cc(C)cc(C(=O)NOCCCCCC(=O)NO)c1", "gametocyte viability": "92.1 (inactive)"},
      {"smiles": "CCCCCCCCOC(=O)C(O)CCC(=O)O", "note": "(stereo not drawn) [Octyl-α-hydroxyglutarate]", "gametocyte viability": "92.4 (inactive)"},
      {"smiles": "CN(C)Cc1c(C(=O)NCCOc2ccc(C(=O)NO)cc2)oc2ccccc12", "gametocyte viability": "65.8 (inactive)"},
      {"smiles": "O=C(CCCCCCC(=O)NO)NO", "note": "[Suberohydroxamic Acid]", "gametocyte viability": "106 (inactive)"},
      {"smiles": "O=c1[nH]c(=S)[nH]c(-c2ccccc2)c1Cc1c(O)ccc2ccccc12", "note": "[SIRT1/2 Inhibitor IV]", "gametocyte viability": "84.7 (inactive)"},
      {"smiles": "O=C(CCCCCCC(=O)Nc1cccnc1)NO", "note": "[Pyroxamide]", "gametocyte viability": "90.7 (inactive)"},
      {"smiles": "CCC(=O)N1CCOc2c(cc(-c3ccc(OC)c(OC)c3)cc2OC[C@H]2CCCN(C)C2)C1", "note": "[I-CBP112 (hydrochloride)]", "gametocyte viability": "84.5 (inactive)"},
      {"smiles": "Cn1cc(C(=O)Nc2ccc3c(c2)OCCO3)c2ccccc2c1=O", "gametocyte viability": "82.7 (inactive)"},
      {"smiles": "Nc1ccccc1NC(=O)c1cnccn1", "gametocyte viability": "96.3 (inactive)"},
      {"smiles": "COC(=O)/C=C/C(=O)N(O)CCCCNCc1ccc(COC(=O)Nc2cccc3ccccc23)cc1", "note": "[Methylstat (hydrate)]", "gametocyte viability": "89.4 (inactive)"},
      {"smiles": "N[C@H]1C[C@@H]1c1ccc(-c2cccc(O)c2)cc1", "gametocyte viability": "92.2 (inactive)"},
      {"smiles": "CC(NC(=O)c1ccccc1/N=C/c1c(O)ccc2ccccc12)c1ccccc1", "note": "(stereo not given) [Sirtinol]", "gametocyte viability": "102 (inactive)"},
      {"smiles": "CC(=O)Nc1ccc(NC(=S)NC(=O)c2ccc(C(C)(C)C)cc2)cc1", "note": "[Tenovin-1]", "gametocyte viability": "81.3 (inactive)"},
      {"smiles": "CCOC(=O)NCCCC(=O)NCCc1ccccc1", "gametocyte viability": "89.7 (inactive)"},
      {"smiles": "Cc1ccc(NC(=O)CCCCCC(=O)Nc2ccccc2N)cc1", "note": "[Pimelic Diphenylamide 106]", "gametocyte viability": "86.8 (inactive)"},
      {"smiles": "CC(=O)SCC(=O)c1ccc(NS(=O)(=O)c2ccc(OCCCN(C)C)cc2)nc1", "gametocyte viability": "83.8 (inactive)"},
      {"smiles": "O=C1C(=Cc2cccnc2)C(=O)c2ccccc21", "gametocyte viability": "79.2 (inactive)"},
      {"smiles": "COc1cc2c(cc1NS(=O)(=O)c1ccc(Br)cc1C)n(C)c(=O)n2C", "gametocyte viability": "89 (inactive)"}
    ]},
    {"tested_on": "Plasmodium falciparum NF54/iGP1_RE9H ulg8 stage V gametocytes", "assay": "gametocyte viability (luciferase signal relative to DMSO control) (% of DMSO control); higher = less gametocytocidal activity, active = 50 or less", "details": "concentration: 10 µM; exposure time: 72 h", "protocol": "as §1", "values": [
      {"smiles": "O=C(CCCCCCSc1ccc2ccccc2c1)NO", "gametocyte viability": "84.6 (inactive)"},
      {"smiles": "COc1ccc(CCc2nc3cc(-c4c(C)noc4C)ccc3n2C[C@H](C)N2CCOCC2)cc1Cl", "gametocyte viability": "68.6 (inactive)"},
      {"smiles": "Cc1cc(C)cc(C(=O)NOCCCCCC(=O)NO)c1", "gametocyte viability": "64.9 (inactive)"},
      {"smiles": "CCCCCCCCOC(=O)C(O)CCC(=O)O", "note": "(stereo not drawn) [Octyl-α-hydroxyglutarate]", "gametocyte viability": "95.4 (inactive)"},
      {"smiles": "CN(C)Cc1c(C(=O)NCCOc2ccc(C(=O)NO)cc2)oc2ccccc12", "gametocyte viability": "59 (inactive)"},
      {"smiles": "O=C(CCCCCCC(=O)NO)NO", "note": "[Suberohydroxamic Acid]", "gametocyte viability": "87.9 (inactive)"},
      {"smiles": "O=c1[nH]c(=S)[nH]c(-c2ccccc2)c1Cc1c(O)ccc2ccccc12", "note": "[SIRT1/2 Inhibitor IV]", "gametocyte viability": "87.5 (inactive)"},
      {"smiles": "O=C(CCCCCCC(=O)Nc1cccnc1)NO", "note": "[Pyroxamide]", "gametocyte viability": "63.8 (inactive)"},
      {"smiles": "CCC(=O)N1CCOc2c(cc(-c3ccc(OC)c(OC)c3)cc2OC[C@H]2CCCN(C)C2)C1", "note": "[I-CBP112 (hydrochloride)]", "gametocyte viability": "86.9 (inactive)"},
      {"smiles": "Cn1cc(C(=O)Nc2ccc3c(c2)OCCO3)c2ccccc2c1=O", "gametocyte viability": "79.9 (inactive)"},
      {"smiles": "Nc1ccccc1NC(=O)c1cnccn1", "gametocyte viability": "89.4 (inactive)"},
      {"smiles": "COC(=O)/C=C/C(=O)N(O)CCCCNCc1ccc(COC(=O)Nc2cccc3ccccc23)cc1", "note": "[Methylstat (hydrate)]", "gametocyte viability": "32 (active)"},
      {"smiles": "N[C@H]1C[C@@H]1c1ccc(-c2cccc(O)c2)cc1", "gametocyte viability": "79.4 (inactive)"},
      {"smiles": "CC(NC(=O)c1ccccc1/N=C/c1c(O)ccc2ccccc12)c1ccccc1", "note": "(stereo not given) [Sirtinol]", "gametocyte viability": "95 (inactive)"},
      {"smiles": "CC(=O)Nc1ccc(NC(=S)NC(=O)c2ccc(C(C)(C)C)cc2)cc1", "note": "[Tenovin-1]", "gametocyte viability": "81.9 (inactive)"},
      {"smiles": "CCOC(=O)NCCCC(=O)NCCc1ccccc1", "gametocyte viability": "94.3 (inactive)"},
      {"smiles": "Cc1ccc(NC(=O)CCCCCC(=O)Nc2ccccc2N)cc1", "note": "[Pimelic Diphenylamide 106]", "gametocyte viability": "89 (inactive)"},
      {"smiles": "CC(=O)SCC(=O)c1ccc(NS(=O)(=O)c2ccc(OCCCN(C)C)cc2)nc1", "gametocyte viability": "85.4 (inactive)"},
      {"smiles": "O=C1C(=Cc2cccnc2)C(=O)c2ccccc21", "gametocyte viability": "80.2 (inactive)"},
      {"smiles": "COc1cc2c(cc1NS(=O)(=O)c1ccc(Br)cc1C)n(C)c(=O)n2C", "gametocyte viability": "86.4 (inactive)"}
    ]}
  ]
}
